# Test results: the supplement of paper PMC9135407
# Where “and” joins values, the source holds several entries; their conditions need not be identical. Equal entries are not always repeated. Screen size: about 5,800 compounds; about 620 (11%) showed activity. Shown is part of a subset that was picked to be rich in actives. Unmarked numbers belong to inactive results.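 Rule for the calls: active = score above a cut-off or among the top three wells of a plate; in these data no inactive exceeds 0.85.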
# System: primary human hepatic stellate cells (donor 1)
# Experiment: scaled lipid accumulation score (0 = DMSO-like, 1 = nortriptyline-like); higher = stronger HSC inactivation (lipid re-accumulation), active = hit call of the paper
# Details: 48 h
# [1] = library stock concentration: 1 mM
# [2] = library stock concentration: 10 mM
# [3] = library stock concentration: 3.33 mM
# [4] = library stock concentration: 80 uM
# [5] = library stock concentration: 400 uM
# [6] = library stock concentration: 2 mM
compound,measurement,setting,value
CCCCCCCCCCCCCCCCCCOCC(O)COP(=O)([O-])OCC[N+](C)(C)C (stereo unspecified),scaled lipid accumulation score,[1],≤ 0
CCCCCCCCCCCCCCCCCC(=O)OCC [Stearic Acid ethyl ester],scaled lipid accumulation score,[1],≤ 0
O=C1C(Cl)=C(NCCN2CCOCC2)C(=O)c2ncccc21,scaled lipid accumulation score,[2],1.04 (active)
O=C(NCCN1CCOCC1)c1ccc(Cl)cc1,scaled lipid accumulation score,[3],≤ 0
same,scaled lipid accumulation score,[2],≤ 0
O=C(NCCN1CCOCC1)c1ccc(Cl)cc1 [Moclobemide],scaled lipid accumulation score,,0.059
same,scaled lipid accumulation score,[2],0.047
c1ccc2c(c1)CCCc1cc(NCCN3CCOCC3)nnc1-2,scaled lipid accumulation score,,0.038
O=C(NCCN1CCOCC1)c1ccc(Cl)cc1 [4-Chloro-N-(2-morpholin-4-yl-ethyl)-benzamide],scaled lipid accumulation score,[2],≤ 0
CN1Cc2sccc2C(c2ccc(O)c(O)c2)C1 (stereo unspecified),scaled lipid accumulation score,[2],0.005
CC(=O)N[C@@H](CSC/C=C(\C)CC/C=C(\C)CCC=C(C)C)C(=O)O [N-acetyl-S-farnesyl-L-Cysteine],scaled lipid accumulation score,[1],≤ 0
CC(=O)N[C@@H](CSC/C=C(\C)CC/C=C(\C)CCC=C(C)C)C(=O)O [Acetyl (N)-s-farnesyl-l-cysteine],scaled lipid accumulation score,library stock concentration: 13.6 mM,≤ -0.021
CS(=O)(=O)Nc1c(O)ccc2c1CCCC2C1=NCCN1 (stereo unspecified),scaled lipid accumulation score,[2],0.027
COc1cc(C=C(C#N)C(N)=O)cc(CSc2nc3ccccc3s2)c1O [Tyrphostin AG-825],scaled lipid accumulation score,library stock concentration: 12.6 mM,0.042
c1ccc(-c2cnc(Nc3ccc(OCCN4CCCC4)cc3)s2)cc1 [Flt-3 Inhibitor III],scaled lipid accumulation score,[3],1.17 (active)
Cc1cnc(Nc2ccc(OCCN3CCCC3)cc2)nc1Nc1cccc(S(=O)(=O)NC(C)(C)C)c1,scaled lipid accumulation score,[4],0.07
same,scaled lipid accumulation score,[5],0.23
same,scaled lipid accumulation score,[6],0.765
same,scaled lipid accumulation score,[3],0.703
same,scaled lipid accumulation score,[2],0.345 and 0.579
c1cc(-c2cnn3cc(-c4ccc(OCCN5CCCCC5)cc4)cnc23)ccn1 [Dorsomorphin],scaled lipid accumulation score,[4],≤ 0
same,scaled lipid accumulation score,[5],≤ 0
same,scaled lipid accumulation score,[6],0.557
same,scaled lipid accumulation score,[2],0.469
"c1cc(-c2cnn3cc(-c4ccc(OCCN5CCCCC5)cc4)cnc23)ccn1 [AMPK Inhibitor, Compound C]",scaled lipid accumulation score,[3],≤ 0
CCCCC[C@H](O)C/C=C1/C(=O)C[C@H](O)[C@@H]1C/C=C\CCCC(=O)O [.DELTA.12-Prostaglandin D2],scaled lipid accumulation score,[1],≤ 0
CCCCC/C=C\C/C=C\CC/C=C\CCCC(=O)O [Pinolenic Acid],scaled lipid accumulation score,[1],0.009
NC(=O)N1C(=O)/C(=C(\O)c2cccs2)c2cc(Cl)ccc21 [Tenidap],scaled lipid accumulation score,[2],≤ -0.001
O=C(O)c1cc(O)c2ccc(Cl)cc2n1 [7-Chlorokynurenic acid],scaled lipid accumulation score,[2],0.023
Cc1cnc(-c2ccccc2C(C)C)nc1NCc1ccc(-n2ccnn2)cc1,scaled lipid accumulation score,[3],≤ -0.009
same,scaled lipid accumulation score,[2],≤ 0
